Source: PubChem BioAssay (NCI)
Where “and” joins values, the source holds several entries; their conditions need not be identical. Equal values may be shown once. The panel holds about 83,000 compounds, 20% with a hit somewhere; the sample as a whole holds those more often.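 Method: cells in 96-well plates; compound added at one concentration; 48 h incubation; percent growth measured; values under 10 scored active.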 Calls of active or inactive are those of the source.

The compounds below were run on HL-60(TB) leukemia (assay: NCI-60 one-dose screen, 48 h (100 = growth as untreated, 0 = no growth, -100 = all killed)). Details: 10 µM unless noted.
With FC(F)(F)c1cccc(Nc2nc3ccccc3nc2Nc2cccc(C(F)(F)F)c2)c1 the growth was -48.9% (active). For CC(=O)N1N=C(c2ccc(Cl)cc2)CC1c1cn(-c2ccccc2)nc1-c1ccc([N+](=O)[O-])cc1 (centres undefined), the growth was 121% (inactive). CCOC(=O)c1nnn(C(Cc2ccccc2Cl)C(=O)OCC)c1C (centres undefined) was tested, and the growth was 96.5% (inactive). For O=C1Nc2ccc(Br)cc2/C1=N/c1nc(-c2ccccc2)cs1, the growth was 73.1% (inactive). COc1ccc(Sc2ccc3[nH]c(=O)nc(N)c3c2)cc1 was tested, and the growth was 94.9% (inactive). O=C1CSC(c2ccccc2Cl)N1c1nnc(Cn2cnnc2)o1 (centres undefined) was tested, and the growth was -17.3% (active). Cn1cccc1/C=C1/SC(=S)N(CCc2ccc(O)cc2)C1=O was tested, and the growth was 1.22% (active). COc1cc2c(c(OC)c1OC)CCC(c1cccc(C(=O)Nc3ccc(C#N)cc3)c1)O2 (centres undefined) was tested, and the growth was 15.2% (inactive). For Nc1ncnc2c1N=C(c1ccc3c(c1)OCO3)CC(c1cccc(Nc3ccnc4cc(Cl)ccc34)c1)N2 (centres undefined), the growth was 37.9% (inactive). For Cn1ccc2c(c1=O)C(=O)c1nccc3c1c-2nc1ccccc13, the growth was -67.4% (active). O=S1(=O)CC(Br)C(Br)C1 (centres undefined) was tested, and the growth was 34.4% (inactive) and 81.8% (inactive). With CCN(CC)c1ccc2[nH]c3c(C(N)=O)cc(=O)c(=O)c=3oc2c1 the growth was -25.1% (active). In the case of COC(=O)c1c2c(c(C)[n+]([O-])c1C)C(=O)C(NCc1ccc(Cl)cc1)=CC2=O, the growth is reported as 80.3% (inactive). For O=C(O)c1ccccc1Cc1ccc(F)c2ccccc12, the growth was 98.1% (inactive) and 91.1% (inactive). In the case of Cc1cccc(CO)c1, the growth is reported as 109% (inactive). N#CC1CCc2c(c(-c3cn[nH]c3C(F)(F)F)nc3c(F)cc4[nH]ncc4c23)C1 (centres undefined) was tested, and the growth was 47% (inactive). In the case of OCC(O)C(O)CC1SCCS1 (centres undefined), the growth is reported as 46% (inactive). In the case of N#CC1=C(c2ccc(Br)cc2)NC(SCC(=O)c2ccc(Br)cc2)NC1=O (centres undefined), the growth is reported as 96% (inactive). With COc1ccc(/C=C/C(=O)c2c(C)nc3ccccc3c2/C=C/c2ccccc2)c(OC)c1 the growth was 66.7% (inactive). For CCOc1ccc(/C=N/Nc2cc(C)nc3ccc(Cl)cc23)cc1, the growth was -51.7% (active). For COc1cc(Nc2c(C#N)cnc3cc(OCCCN4CCN(C)CC4)c(OC)cc23)c(Cl)cc1Cl, the growth was 6.54% (active). Nc1c2ccccc2nc2ccccc12 was tested, and the growth was 21% (inactive) and 9.95% (active) and 47.7% (inactive). In the case of CC(C)(C)OC(=O)N1CCCN(CCNc2nccc(-c3c(-c4cccc(O)c4)nc4sccn34)n2)S1(=O)=O, the growth is reported as 104% (inactive). Cc1nn(-c2nc3ccccc3[nH]2)c2c1C(c1ccc(OCc3ccc(F)cc3)cc1)CC(=O)N2 (centres undefined) was tested, and the growth was 75.8% (inactive). In the case of C#CCOc1cccc(Nc2ncnc3ccc(NC(=O)CCl)cc23)c1, the growth is reported as -58.4% (active). For NC(CSSCC(N)C(=O)O)C(=O)O (centres undefined), the growth was -12.8% (active). In the case of N=C(N)N=Nc1ccc(O)cc1, the growth is reported as 69% [100 µM] (inactive). With COc1ccc(C2CC(c3ccc(Nc4nc(Nc5ccccc5)nc(Nc5ccccc5)n4)cc3)=NN2C(C)=O)cc1 (centres undefined) the growth was 95.1% (inactive). Cc1sc2nc(N3CCCCC3)[nH]c(=O)c2c1C was tested, and the growth was 102% (inactive). For O=C(CSc1nc2ccc([N+](=O)[O-])cc2[nH]1)Nc1cccc(C(F)(F)F)c1, the growth was 0.11% (active). In the case of COc1cc(/C=C\c2cc(/C=C\c3ccc(O)c(OC)c3)n(C(=O)Nc3ccc(C(F)(F)F)cc3)n2)ccc1O, the growth is reported as 15.2% (inactive). With COc1ccc(Cn2cc3c(c2-c2ccccc2)CCc2cncnc2-3)cc1 the growth was 15.2% (inactive). With Cc1cc2nc3c4cc(O)ccc4n(CCN(C)C)c3nc2cc1C the growth was 7.36% (active). With CCCCCCCCCCCC(=O)OCCNC(=O)C[n+]1ccccc1 the growth was 100% (inactive). COc1ccc2c(c1)OC1=C(C(=O)OC1)C2c1cc(OC)c2c(c1)OCCO2 (centres undefined) was tested, and the growth was -29.2% (active). In the case of O=C(Nc1ccc(Cl)cc1F)c1ccccc1O, the growth is reported as 19.9% (inactive). CCCCCOc1ccc(/C=N/Nc2cc(C)nc3ccc(Br)cc23)cc1 was tested, and the growth was -2.49% (active). For CCCCCCCCCCCCCCCCCCNC(=O)[C@H]1CSC(c2cccs2)N1 (some centres undefined), the growth was -67.5% (active). With O=C1NC(=O)c2c1c1c3ccccc3ccc1c1[nH]c3ccc(Br)cc3c21 the growth was 18.7% (inactive).
